FBPA Giardia inh – inhibitors of Giardia lamblia fructose-1,6-bisphosphate aldolase | AID 2451 | A8B2U2 | actives 0.71% (n = 290,000) | Potency, µM (series often up to 59.6 µM), for inactives: at the top dose activity, negative = inhibition, hits mostly inhibitors | purified Giardia FBPA; also: potency is read from the fitted curve at half-maximal effect; % is scaled to controls: 0 for no effect and ±100 for the full control effect; nearly all actives have a fitted effect of over 55% in size
Target sequence (A8B2U2 whole entry, looked up): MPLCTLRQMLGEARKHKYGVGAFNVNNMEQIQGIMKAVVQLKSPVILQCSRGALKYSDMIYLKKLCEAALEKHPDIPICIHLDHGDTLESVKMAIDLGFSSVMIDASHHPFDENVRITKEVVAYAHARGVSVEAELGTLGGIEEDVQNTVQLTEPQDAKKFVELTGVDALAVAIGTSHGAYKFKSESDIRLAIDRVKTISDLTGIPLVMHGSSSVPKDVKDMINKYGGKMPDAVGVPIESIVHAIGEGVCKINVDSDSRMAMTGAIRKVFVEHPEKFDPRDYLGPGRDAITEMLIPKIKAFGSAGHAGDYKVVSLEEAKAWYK
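40 nM FBPA preincubated 10 min at RT with compound (up to 57.5 uM final), then substrate plus GAPDH/TPI/NAD/arsenate coupling and diaphorase/resazurin added. Fluorescence read after 20 min at RT, 525/598 nm.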
NS1 function inh – inhibitors of influenza NS1 protein function; Potency, µM (doses to about 46.1 µM), inactives show at the highest dose activity, positive = more growth; actives 0.4% (n = 270,000); AID 2326; calls by dose curve; also: potency is read from the fitted curve at half-maximal effect; actives are rising curves; nearly all actives have a fitted effect of over 50% in size
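Growth recovery, yeast-based: influenza A NS1 expressed in S. cerevisiae causes slow growth, and suppressors are detected by OD600. The parent strain without NS1 is used as positive control.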
Pf growth 48h – inhibits P. falciparum growth in the first generation, 48 h. P. falciparum luciferase growth in erythrocytes, 48 h. Potency, µM (doses to about 28.7 µM), for inactives: top-dose activity change, negative = inhibition, hits mostly inhibitors. actives 5.9% (n = 310,000). AID 504832; also: potency is read from the fitted curve at half-maximal effect; % is scaled to controls: 0 for no effect and ±100 for the full control effect
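In quantitative HTS format, infected erythrocytes bearing luciferase-reporter parasites were treated for a single generation at 37 C. Luminescence after adding detection reagent served as the growth measure.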
Cycloheximide cs – counter-screen for Shiga toxin inhibitors: cycloheximide protein synthesis inhibition; actives 12% (n = 300,000); max response, %; cell reporter, cycloheximide protein synthesis inhibition counterscreen; in the data active = max response mostly above about 13%, no sharp cut-off; inactive = mostly below about 14%; also: read at 38.3 µM for the half of the compounds with a filed dose; 0% is about no effect
Shiga toxin inh – Shiga toxin inhibition | AID 2315 | inhibition, % at 38.7 µM | Vero cells, Shiga toxin protein synthesis inhibition reporter | actives 9.2% (n = 290,000); in the data active = inhibition mostly above about 28%, no sharp cut-off; inactive = mostly below about 43%; also: 0% is about no effect
Pf growth 96h – P. falciparum growth inhibition at 96 hour, primary screen for plastid delayed-death inhibitors; P. falciparum luciferase reporter growth, 96 h; Potency, µM (doses to about 28.7 µM), without a hit: top-dose activity change, negative = inhibition, hits mostly inhibitors; actives 6.9% (n = 320,000); AID 504834; also: potency is read from the fitted curve at half-maximal effect; % is scaled to controls: 0 for no effect and ±100 for the full control effect
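Plates of compound plus infected erythrocytes (2% hematocrit, 0.05% parasitemia final) incubate 96 hours, 37 C, 5% CO2. Detection reagent added; reduced luminescence from the parasites' luciferase reporter flags inhibition.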
Active calls of the source: *; i = inactive; ? = inconclusive; nt = no result given; [ ] = another dose, or the depositor's remark. In the library only some 21% were active in any assay of this set; here they are far more common. Unless noted, calls follow the shape of the dose curve; as a rule, active = well fitted curve in the direction sought with a large enough effect; inconclusive = small, poorly fitted or top-dose-only effect, or another doubt; inactive = no such curve, though single readings can be large; an effect the other way counts as inactive or inconclusive.

SMILES	FBPA Giardia inh	NS1 function inh	Pf growth 48h	Cycloheximide cs	Shiga toxin inh	Pf growth 96h
COc1ccc(NC(=O)COc2ccc(/C=N/n3c(C)nnc3C)cc2OC)cc1	-1%	-17%	nt	20	25	12µM*
Cc1ccc(-n2c(C)cc(/C=N/NC(=O)c3ccncc3)c2C)cc1	-22%	10%	?	25*	18	?
O=C1c2ccccc2C(=O)N1CCCc1nc(-c2ccccn2)no1	-1%	?	39%	23*	84*	nt
CCCOc1ccc(C(=O)CCC(=O)OCC(=O)N(C)c2c(N)n(Cc3ccccc3)c(=O)[nH]c2=O)cc1	nt	19%	12%	-3	3	43%
CC(=O)Nc1cc2ccccc2oc1=O	4%	nt	10%	13	22	235%
Cc1cc(C(=O)N2CCc3c([nH]c4ccccc34)C2c2c(F)cccc2Cl)no1 (configuration not stated)	-11%	2%	5.9µM*	-1	4	-5%
CC(C)(C)NC(=O)CSc1nc(Cc2ccccc2)nc2ccccc12	8%	-22%	-17%	-5	-1	13µM*
CCOC(=O)c1ccccc1NC(=S)N1CCCCC1	-1%	0%	0%	1	11	9.3µM*
O=C(O)c1cccnc1Nc1ccc(Cl)cc1	23%	nt	11%	27*	101*	?
CC1CCN(C(=O)C2CCN(S(=O)(=O)c3ccc(-n4cnnn4)cc3)CC2)CC1	-6%	10%	-1%	-4	-3	3.7µM*
CCCCN=C(C)c1c(O)c2ccccc2oc1=O	5%	-229%	95%	32*	65	62%
COc1ccc(C2C3C=CCC(c4cccc(-c5ccc(N(C)C)cc5)c4)C3C(=O)N2Cc2ccccc2)cc1Cl (configuration not stated)	-1%	nt	nt	22	22	nt
CC(/C=C/C=C(\C)C(=O)O[C@@H]1O[C@H](CO[C@@H]2O[C@H](CO)[C@@H](O)[C@H](O)[C@H]2O)[C@@H](O)[C@H](O)[C@H]1O)=C\C=C\C=C(C)\C=C\C=C(/C)C(=O)O[C@@H]1O[C@H](CO[C@@H]2O[C@H](CO)[C@@H](O)[C@H](O)[C@H]2O)[C@@H](O)[C@H](O)[C@H]1O	nt	nt	-1%	nt	nt	11%
CC(C(=O)NC1CCCc2ccccc21)N1C(=O)C2CCCCC2C1=O (configuration not stated)	nt	nt	-2%	nt	nt	-4%
O=C(O)c1ccccc1OC(=O)C12CC3CC(CC(C3)C1)C2	9%	1%	-2%	-5	-6	175%
CCOc1ccc(CCNC(=O)COC(=O)c2oc3ccccc3c2COC)cc1OCC	nt	nt	2%	nt	nt	?
COc1ccc(CCNC(=O)c2cc(S(=O)(=O)N3CCCCC3)ccc2Cl)cc1	nt	nt	3%	nt	nt	?
Cc1cc(C)nc(N(C#N)CCOc2ccc(Cl)cc2)n1	-10%	-26%	?	16*	39*	?
O=C(CSc1nc2nn(-c3ccccc3)c(=O)c-2c2n1CCCCC2)NCCCc1ccccc1	2%	nt	9.3µM*	-1	-14	?
N#Cc1cn(CCCOc2ccccc2)c2ccccc12	1%	-25%	-12%	17*	25	12%
COc1ccc(C(=O)N2CCN(S(=O)(=O)c3ccc(C)cc3C)CC2)cc1OC	6%	-48%	-15%	11	-10	38%
CC(=O)c1sc(NC(=O)COc2ccccc2)nc1C	2%	5%	i	15*	57*	39%
CC(c1ccccc1)C1CC(=O)N(Cc2ccccc2)C1=O (configuration not stated)	0%	-9%	-5%	-1	-5	-30%
COc1ccc(-n2nc3ccc(NC(=O)c4c(OC)cccc4OC)cc3n2)cc1	nt	nt	nt	36*	52	nt
Cc1cccc(OCC(=O)NNc2c3ccccc3nc3ccccc23)c1	0%	-21%	?	1	15	3.7µM*
SMILES	FBPA Giardia inh	NS1 function inh	Pf growth 48h	Cycloheximide cs	Shiga toxin inh	Pf growth 96h
Cc1ccc(N2CCN(C(=O)c3cc(COc4c(C)cccc4C)on3)CC2)c(C)c1	nt	?	2%	8	-30	-21%
CCOC(=O)N1CCN(C(=O)COc2ccccc2OC)CC1	-1%	-3%	2.3µM*	-3	4	nt
COc1ccc(-c2cc(C)no2)cc1S(=O)(=O)NCc1cccc(C)c1	nt	-16%	?	-2	-3	-25%
COc1ccc(C(=O)NCCCNC(=O)c2ccccn2)cc1Br	-3%	-2%	6%	-2	-12	-3%
CCOc1ccc2nc3cc(N)ccc3c(N)c2c1	?	nt	0.76µM*	nt	nt	0.85µM*
CCc1noc(C)c1C(=O)NCCc1ccccc1	nt	nt	62%	nt	nt	84%
CCOc1ccc(NC(=O)C2CCN(S(=O)(=O)c3c(C)noc3C)CC2)cc1	2%	3%	-1%	-2	-5	7.4µM*
CN1CC(=O)N(CC(=O)Nc2ccc(N3CCOCC3)cc2)C1=O	nt	nt	12%	nt	nt	13%
CC(=O)c1c(C(C)=O)c(C)n(-c2ccc(O)cc2)c1C	-8%	5%	9%	1	-13	0%
CCOC(=O)NC(=O)CSc1nc(C)cc(C(F)(F)F)c1C#N	6%	-1%	-1%	31*	84*	-24%
O=C1CCC(/C=C/c2ccccc2)=NN1Cc1ccc(F)cc1	-7%	nt	15%	7	21	3%
COC(=O)c1cc(C(=O)OCC(=O)c2ccc3c(c2)NC(=O)CO3)cc([N+](=O)[O-])c1	nt	nt	5%	nt	nt	2%
Cc1ccc(-c2nc(C3CCN(S(=O)(=O)c4ccc(C(C)(C)C)cc4)CC3)no2)cc1	-2%	7%	nt	16	9	2.9µM*
CCCCN(C)C(=O)CCCCn1c(=O)[nH]c2cc(OCC)c(OCC)cc2c1=O	3%	-2%	10µM*	-2	-15	?
CC(C)NC(=O)Cn1cnc2c(cnn2-c2ccc(F)cc2)c1=O	-9%	3%	-1%	1	-6	11%
Cc1cc(C)c(-n2c(SCC(=O)N3CCOCC3)n[nH]c2=O)c(C)c1	3%	-1%	33%	-2	3	0%
CCCNC(=O)C1CCN(S(=O)(=O)c2ccc(Br)cc2)CC1	1%	?	4.7µM*	1	9	13%
COCCNc1nc(-c2cc(C)n(CCc3ccc(OC)cc3)c2C)cs1	?	nt	2.6µM*	-4	6	?
COc1cccc(OC)c1C(=O)Nc1nc(N)n(-c2ccccc2)n1	0%	-4%	-5%	-1	-15	nt
CC(=O)Nc1ccc(/C=N/N2C(C)CCCC2C)cc1 (configuration not stated)	13%	nt	59%	16*	22	2%
CCOC(=O)c1c(C)oc2c1C(=O)c1ccccc1C2=O	?	-32%	0.74µM*	30*	50*	-3%
COC(=O)Cn1cnc2c(cnn2-c2ccc(OC)cc2)c1=O	13%	13%	26%	23*	42	0%
CCC1(CC)NC(=O)N(CC(=O)OCc2nc3cc(C(=O)OC)ccc3c(=O)[nH]2)C1=O	nt	nt	?	nt	nt	0%
COc1ccc(-c2cc(C)no2)cc1S(=O)(=O)NCc1ccc(OC(C)C)cc1	-3%	-12%	22%	6	-3	10µM*

From PubChem
